# Several values for one entry are separate records, joined by “and”; a condition that tells them apart may be missing. Identical values can stand only once. Hit rate of the full screen: of about 16,000 compounds, about 5,100 (32%) were called active. Not shown: some 25% with an inconclusive outcome. Calls come from the whole dose curve; as a rule, active = well fitted curve in the direction sought with a large enough effect; inconclusive = small, poorly fitted or top-dose-only effect, or effect the other way; inactive = no such curve, though single readings can be large or run the other way. The list shows a part of the results.
# Target: Cytochrome P450 3A4 (Homo sapiens) (UniProt P08684)
# Test: Cytochrome panel assay with activity outcomes
# Settings: recombinant CYP, pro-luciferin dealkylation, luminescence, p450-cyp3a4; series mostly up to 57.1 µM; activity, negative = inhibition: at the top concentration
# % is set by controls: 0 for no effect and ±100 for the full control effect.
# Cytochrome P450 3A4 (Homo sapiens), sequence (P08684 whole entry, looked up): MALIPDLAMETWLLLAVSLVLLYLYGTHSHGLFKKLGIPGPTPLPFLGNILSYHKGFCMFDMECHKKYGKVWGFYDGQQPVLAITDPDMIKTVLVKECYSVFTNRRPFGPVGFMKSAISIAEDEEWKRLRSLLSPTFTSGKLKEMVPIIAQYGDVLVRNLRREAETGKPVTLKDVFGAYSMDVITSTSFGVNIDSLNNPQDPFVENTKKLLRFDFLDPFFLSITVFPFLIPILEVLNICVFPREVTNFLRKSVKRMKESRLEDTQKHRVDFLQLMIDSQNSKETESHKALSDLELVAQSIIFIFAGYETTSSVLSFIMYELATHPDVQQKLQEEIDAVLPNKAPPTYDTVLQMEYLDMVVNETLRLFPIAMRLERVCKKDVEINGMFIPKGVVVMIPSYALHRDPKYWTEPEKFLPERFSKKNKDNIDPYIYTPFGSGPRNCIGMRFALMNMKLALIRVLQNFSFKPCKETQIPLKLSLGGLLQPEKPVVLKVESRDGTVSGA
Structure (SMILES),AC50,"activity, negative = inhibition"
CC(C)(Oc1ccc(-c2cccc3ccccc23)cc1)C(=O)O,,-6.61% [at 11.4 µM] (inactive)
CCC/C=C(\CCC)C(NS(=O)(=O)c1ccc(Cl)cc1)c1ccccc1 (centres undefined),7.94 µM (active),
Cc1cc2c(nc1C)CCCN2C[C@@H](O)CN1CCN(C)CC1,,0.272% [at 11.4 µM] (inactive)
CNC(=O)CCc1nc(-c2ccc(C(C)(C)C)cc2)no1,,-15.1% (inactive)
C/C(=C/C(=O)NCc1ccccc1)C(=O)O,,9.5% (inactive)
COc1ccc(C(=O)CN(C(=O)c2ccc(Cl)cc2)N2C(=O)c3ccccc3C2=O)cc1,8.91 µM (active),
O=C(CSc1nnnn1C1CCCC1)Nc1ccc(F)cc1,14.1 µM (active),
COc1ccc(C2C(C#N)=C(N)OC3=C2C(=O)CC(C)(C)C3)c([N+](=O)[O-])c1OC (centres undefined),5.01 µM (active),
COc1ccc(COC(=O)N/N=C2/C[C@@H](O)[C@@H](O)[C@@H]3[C@@H]4C(=O)N(C(C)(C)C)C(=O)[C@H]4CC[C@@H]23)cc1,,-13.5% [at 11.4 µM] (inactive)
COc1ccc(OC)c2[nH]c(=O)c(CCNC(=O)C3CCCCC3)cc12,8.91 µM (active),
CN1CCC2(CC1)CCN(C(=O)c1cc(C(F)(F)F)cc(C(F)(F)F)c1)CC2,,-4.42% (inactive)
CC(C)(C)c1ccc(OC(=O)Nc2ccc(O)c(C(=O)O)c2)cc1,,-11.3% [at 11.4 µM] (inactive)
CCC(=O)n1nc(-c2ccc(OC)cc2)nc1N,,-24.7% (inactive)
C#CCn1c(S(=O)(=O)Cc2ccc(OC)cc2)nc(-c2ccccc2)c1-c1ccccc1,6.31 µM (active),
CCN1C(=O)[C@H]2[C@@H]3[C@H](O)[C@H](O)CC(=O)[C@H]3CC[C@H]2C1=O,,-13.1% [at 11.4 µM] (inactive) and -13% [at 11.4 µM] (inactive)
O=C(Nc1ccc(-c2cc3ccccc3oc2=O)c(Cl)c1)c1cccnc1,,-10% (inactive)
COc1ccc(-n2c(=O)c(-c3ccc(Cl)cc3)nc3cnc(N4CCOCC4)nc32)cc1,,-5.16% (inactive)
O=C(c1ccco1)N1CCC2(CCCN(Cc3ccncc3)C2)CC1,5.01 µM (active),
Cc1ccc2nc(C3CCCN(C(=S)Nc4ccccc4C)C3)[nH]c2c1 (centres undefined),6.31 µM (active),
CCN(CC(=O)NCc1cccs1)S(=O)(=O)c1ccc(C(C)C)cc1,7.08 µM (active),

Structure (SMILES),AC50,"activity, negative = inhibition"
COc1ccccc1NC(=O)C(C/C=C(\C)Cl)C(C)=O (centres undefined),14.1 µM (active),
NC(N)=NC(N)=Nc1ccc(S(N)(=O)=O)cc1,,-13.3% [at 11.4 µM] (inactive)
c1cnc(Nc2nc(-c3ccc4ccccc4c3)cs2)nc1,,-2.2% (inactive)
COc1cccc(Cn2c(=O)cnc3cnc(OCc4ccccc4)nc32)c1,12.6 µM (active),
CCCC(=O)Nc1nnc(CCN2CCCCC2)s1,,1.59% (inactive)
O=C(CSCc1cccc(Br)c1)N/N=C/c1ccc2c(c1)OCO2,3.98 µM (active),
C[C@@H](N)C(=O)O,,-4.94% (inactive)
CCOc1cc(CNCCCN2CCOCC2)cc(Br)c1OCC(=O)Nc1cccc(C(F)(F)F)c1,4.47 µM (active),
CN(C)[C@H]1C(=O)C(C(=O)NCN2CCCC2)=C(O)[C@]2(O)C(=O)C3=C(O)c4c(O)cccc4[C@](C)(O)[C@H]3C[C@H]12,,-6.5% [at 11.4 µM] (inactive)
CCOC(=O)c1c(NC(C)=O)sc2c(OC)cccc12,2 µM (active),
C[C@H](N)CCCC(C)(C)O,,-5.82% [at 25.6 µM] (inactive)
CCCCN1C(=O)C(NC(=O)CC(C)C)(C(F)(F)F)C2=C1CC(C)(C)CC2=O (centres undefined),,-16% [at 2.29 µM] (inactive)
Cc1nc2sccn2c(=O)c1Cl,,-1.16% (inactive)
CC(C)CNCC(=O)N1c2ccccc2Sc2ccccc21,11.2 µM (active),
O=C(O)C(Cc1cccs1)C(=O)O,,-8.79% [at 11.4 µM] (inactive)
CN(C)CCCN1CC(C(=O)O)CC1=O (centres undefined),,-11.5% (inactive)
CCOCCCN1C(=O)CN(C2CCCCCC2)C(=O)C1c1ccc(OC)cc1 (centres undefined),12.6 µM (active),
O=C1C[C@@H](O)[C@@H](O)[C@H]2[C@@H]3C(=O)N(Cc4ccccc4)C(=O)[C@@H]3CC[C@H]12,,-12.1% [at 11.4 µM] (inactive) and -10.8% [at 11.4 µM] (inactive)
C/C=C\C1=C(CO)C(=O)C2O[C@]2(CC=C(C)C)C1=O (some centres undefined),,-13.4% [at 11.4 µM] (inactive)
